Test results as given in PubChem BioAssay.
Several values for one entry are separate records, joined by “and”; a condition that tells them apart may be missing. Equal entries are not always repeated. Activity calls are given as the source filed them.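 Rule for the calls, unless noted: active = inhibition at or above 50% relative to wild type and mutant plate controls; inactive = inhibition below 50%.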

Columns and labels:
[1] = inhibitors of TNFa-induced NFkB p65 translocation, primary screen, imaging, HUVEC, MLSMR starter and 10KST1 sets (AID 438;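 active = inhibition above 20% together with a positive visual image hit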;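 note: compound added about 3h40 before a 20 min TNFalpha stimulation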;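 for inhibition: signal is the nuclear over cytoplasmic p65 intensity ratio per well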); conditions: HUVEC TNFa-induced p65 nuclear translocation; cell count: measured here: nuclei count (cytotoxicity indicator), at 2.08 µM; inhibition: at 2 µM, stronger effect = higher value, 0% TNFa-plus-vehicle, 100% no-TNFa wells
[2] = inhibitors of E-selectin induction by TNFa, primary screen, imaging, HUVEC, immunofluorescence, MLSMR starter and 10KST1 sets (AID 487;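 active = visually confirmed hit in the image check and inhibition above 20%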;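 for inhibition: signal is fraction of cell area covered by stained E-selectin grains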;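 for nuclei count: 100% = median nuclei count of all wells on the same plate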); conditions: HUVEC TNFalpha-induced E-selectin immunofluorescence imaging, at 2 µM; inhibition: stronger effect = higher value; nuclei count: measured here: cell number, toxicity
[3] = DUSP6 inhibitors restoring Erk phosphorylation by chemical complementation, primary imaging in DUSP6-transfected HeLa (AID 609;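 active = compounds giving at least 50% inhibition in the cell-based MKP-3 phosphatase rescue imaging test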;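 for inhibition: phospho-Erk level distribution per well compared with pooled transfected vehicle control wells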); conditions: HeLa MKP-3 transfected, phospho-Erk imaging KS statistic, at 10 µM, cells stimulated with TPA for 15 min
[4] = target: Dual specificity protein phosphatase 6 (Homo sapiens) (UniProt Q16828); test: as above; conditions: HeLa MKP-3 transfected, phospho-Erk imaging KS statistic; at 10 µM; stronger effect = higher value; cells stimulated with TPA for 15 min
[5] = target: Voltage-gated potassium channel subunit beta-2 (Rattus norvegicus) (UniProt P62483); test: KvBeta enzyme negative modulators, primary screen, biochemical, NADPH fluorescence (AID 622;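 active = fluorescence slope higher than the sample average by over 3 SD, cut at about -0.22 in these data, passing the limit was not always enough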;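 note: slope of raw intensity against log time taken from 70 to 1610 s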); conditions: recombinant KvBeta, 4-cyanobenzaldehyde reduction, at 10 µM, stronger effect = higher value
[6] = target: Voltage-gated potassium channel subunit beta-2 (Rattus norvegicus) (UniProt P62483); test: KvBeta positive modulators, primary screen, biochemical, NADPH fluorescence (AID 623;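 active = NADPH fluorescence slope more negative than the mean of all samples by about 3 SD, 99.7% confidence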;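 note: fluorescence intensity change per second fitted from 20 to 320 s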); conditions: Recombinant KvBeta, NADPH fluorescence decrease slope, 10 min; at 10 µM; stronger effect = lower value
[7] = target: Alpha-2C adrenergic receptor (Homo sapiens) (UniProt P18825); test: modulators of alpha2C/GIRK thallium flux, primary screen, cell-based, HEK293 alpha2C/GIRK1/2 (AID 624;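 active = fluorescence slope after compound addition differing from the mean of all screened samples at 99.7% confidence, in either direction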;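 note: slope of fluorescence ratio to pre-addition baseline per second over 15 to 24 s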); conditions: thallium flux BTC fluorescence, at 10 µM, actives lie on both sides
[8] = inhibitors of larval lipid processing in zebrafish, primary screen, whole organism, PED6 fluorescence, gall bladder and intestine (AID 686;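 active = a full or partial loss of lipid-probe fluorescence in the fish gall bladder, intestine or both, judged by eye; inactive = no fluorescence loss, or compound toxic to the fish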;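 note: larvae 5 to 7 days old with five fish per well; signal comes from phospholipase A2 cleavage of quenched PED6 carried via bile; overnight exposure to compound and PED6 before scoring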); conditions: Zebrafish larvae PED6 lipid processing, fluorescence scoring; screened at 20 µM (by protocol)
[9] = inhibitors of Chlamydomonas gravitaxis, primary screen, whole organism, Chlamydomonas reinhardtii, WT vs cilia-less mutant, absorbance, 96-well (AID 463189); conditions: OD600 absorbance, 2 days, at 10 µM, stronger effect = higher value;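 note: 0% = wild type cc124 cells in DMSO and 100% = ciliumless bld1 mutant cells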
[10] = inhibitors of Sendai virus-induced IRF3 signaling, primary screen, TLR/RLR signaling modifier project, cell-based, Sendai virus stimulus, luciferase, 10K MLSCN set (AID 602276;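 active = inhibition at or above 50% at 10 µM; inactive = inhibition below 50%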;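 note: firefly luciferase from ISG56 promoter only with Renilla not read in this screen; 0% = Sendai virus plus DMSO and 100% = medium plus DMSO without virus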); conditions: HEK293 RL24 IRF3 luciferase reporter, at 10 µM, stronger effect = higher value
[11] = inhibitors of poly I:C-induced TLR3 signaling, primary screen, cell-based, poly I:C stimulus, luciferase, 10K MLSCN set (AID 602277;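 active = inhibition of the reporter signal at or above 50%; inactive = inhibition below 50%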); conditions: HEK293-TLR3 RL24 IRF3 luciferase reporter, at 10 µM, stronger effect = higher value
[12] = inhibitors of mutant huntingtin aggregation, primary screen, imaging, exon1htt(103Q)mCFP cells, high-content imaging (AID 483;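 active = visual image review flags a hit and inhibition of aggregation exceeds 20%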;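 note: compound exposure lasted 3 days before fixation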;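 for nuclei count: percent of the per-plate median nuclei count of sample wells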); conditions: exon1htt(103Q)mCFP cell line, aggregate imaging, at 2 µM; inhibition of aggregation: stronger effect = higher value; nuclei count: measured here: cell count, toxicity
[13] = target: Muscarinic acetylcholine receptor M4 (Homo sapiens) (UniProt P08173); test: compounds altering M4/GIRK thallium flux, either direction, primary screen, M4 allosteric agonist project, cell-based, HEK293 M4/GIRK, BTC-AM (AID 625;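 active = fluorescence slope after compound addition differing from the mean of all tested samples at 99.7% confidence, mostly higher but some lower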;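 note: thallium influx through GIRK channels coupled to M4 in HEK293 cells with BTC-AM dye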); conditions: at 10 µM, actives lie on both sides
[14] = measured here: cell density z-score
[15] = measured here: nuclear c-Myc green intensity z-score
[16] = measured here: nuclear pErk red intensity z-score, stronger effect = higher value

Chain of Dual specificity protein phosphatase 6 (Homo sapiens) (Q16828 whole entry, looked up): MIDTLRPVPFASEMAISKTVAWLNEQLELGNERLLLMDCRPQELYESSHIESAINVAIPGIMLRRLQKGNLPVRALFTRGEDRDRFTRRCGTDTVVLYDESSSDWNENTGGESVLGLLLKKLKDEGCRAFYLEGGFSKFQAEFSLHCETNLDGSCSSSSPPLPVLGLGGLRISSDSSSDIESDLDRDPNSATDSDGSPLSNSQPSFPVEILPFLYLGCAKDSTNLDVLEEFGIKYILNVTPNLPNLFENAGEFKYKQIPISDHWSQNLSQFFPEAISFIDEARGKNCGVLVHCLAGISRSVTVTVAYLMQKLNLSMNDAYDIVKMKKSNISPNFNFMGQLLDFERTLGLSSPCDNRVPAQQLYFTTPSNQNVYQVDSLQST
Chain of Voltage-gated potassium channel subunit beta-2 (Rattus norvegicus) (P62483 whole entry, looked up): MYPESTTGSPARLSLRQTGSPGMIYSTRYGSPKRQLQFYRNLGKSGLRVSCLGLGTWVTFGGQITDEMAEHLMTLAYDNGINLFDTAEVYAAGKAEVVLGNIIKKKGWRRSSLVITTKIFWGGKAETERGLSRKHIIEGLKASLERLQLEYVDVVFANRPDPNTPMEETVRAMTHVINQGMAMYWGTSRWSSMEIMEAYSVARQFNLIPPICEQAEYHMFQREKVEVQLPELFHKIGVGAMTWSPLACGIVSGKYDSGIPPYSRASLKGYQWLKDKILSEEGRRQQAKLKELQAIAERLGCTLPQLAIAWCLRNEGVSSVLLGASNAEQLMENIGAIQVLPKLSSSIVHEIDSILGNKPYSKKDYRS
Chain of Alpha-2C adrenergic receptor (Homo sapiens) (P18825 whole entry, looked up): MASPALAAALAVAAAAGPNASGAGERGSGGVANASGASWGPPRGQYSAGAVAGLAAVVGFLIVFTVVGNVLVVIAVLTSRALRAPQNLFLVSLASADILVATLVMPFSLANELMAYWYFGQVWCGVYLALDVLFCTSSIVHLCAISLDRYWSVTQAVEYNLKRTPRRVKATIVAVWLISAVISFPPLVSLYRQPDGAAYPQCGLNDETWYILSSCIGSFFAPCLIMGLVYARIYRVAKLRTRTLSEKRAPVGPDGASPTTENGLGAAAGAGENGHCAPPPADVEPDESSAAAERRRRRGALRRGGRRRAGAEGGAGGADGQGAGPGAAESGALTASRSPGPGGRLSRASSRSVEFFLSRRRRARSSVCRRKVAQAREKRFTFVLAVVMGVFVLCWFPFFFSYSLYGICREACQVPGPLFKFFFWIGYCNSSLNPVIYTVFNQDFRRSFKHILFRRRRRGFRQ
Chain of Muscarinic acetylcholine receptor M4 (Homo sapiens) (P08173 whole entry, looked up): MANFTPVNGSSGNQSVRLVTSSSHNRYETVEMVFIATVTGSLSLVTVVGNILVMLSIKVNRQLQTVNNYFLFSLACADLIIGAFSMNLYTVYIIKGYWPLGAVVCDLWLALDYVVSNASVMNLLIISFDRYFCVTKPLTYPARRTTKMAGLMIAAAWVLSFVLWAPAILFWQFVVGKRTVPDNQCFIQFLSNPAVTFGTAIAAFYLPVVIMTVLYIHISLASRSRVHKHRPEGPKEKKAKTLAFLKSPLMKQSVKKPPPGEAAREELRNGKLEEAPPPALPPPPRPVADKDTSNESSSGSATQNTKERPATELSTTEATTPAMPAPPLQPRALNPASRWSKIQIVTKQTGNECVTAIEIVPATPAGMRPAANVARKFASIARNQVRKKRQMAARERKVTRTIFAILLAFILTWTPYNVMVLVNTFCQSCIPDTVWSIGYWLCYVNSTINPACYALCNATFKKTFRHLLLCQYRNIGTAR

| SMILES | cell count [1] | inhibition [1] | inhibition [2] | nuclei count [2] | z-score [3, 14] | z-score [3, 15] | z-score [3, 16] | inhibition [4] | fluorescence slope [5] | NADPH fluorescence slope [6] | slope [7] | outcome [8] | inhibition [9] | inhibition [10] | inhibition [11] | inhibition of aggregation [12] | nuclei count [12] | fluorescence slope [13] |
| --- | --- | --- | --- | --- | --- | --- | --- | --- | --- | --- | --- | --- | --- | --- | --- | --- | --- | --- |
| CC(=O)O[C@H]1C(=O)[C@]2(C)[C@H]([C@H](OC(=O)c3ccccc3)[C@]3(O)C[C@H](OC(=O)[C@H](O)[C@@H](NC(=O)c4ccccc4)c4ccccc4)C(C)=C1C3(C)C)[C@]1(OC(C)=O)CO[C@@H]1C[C@@H]2O | 508 | -11.8% (inactive) | -188% (inactive) | 105% | 0.529 | 0.25 | 0.563 | -2.46% (inactive) | -0.449 (inactive) | -1.6e-05 (inactive) | 0.00483 (inactive) | inactive | 0.148% (inactive) | 17.7% (inactive) | 44.3% (inactive) |  |  |  |
| CN1CCN(C2=Nc3ccccc3Oc3ccc(Cl)cc32)CC1 | 536 | -3.1% (inactive) | -3.4% (inactive) | 105% | -0.87 | 0.672 | -0.787 | 14.6% (inactive) | -0.437 (inactive) | -4.1e-05 (inactive) |  | inactive; toxic | 27.3% (inactive) and 39.2% (inactive) | 13.8% (inactive) | 41.9% (inactive) | -4.5% (inactive) | 91.8% |  |
| CC1(C)S[C@@H]2[C@H](NC(=O)[C@H](C(=O)O)c3ccsc3)C(=O)N2[C@H]1C(=O)O | 519 | -8.9% (inactive) | -44% (inactive) | 99.7% | -1.03 | -0.916 | 0.566 | 7.39% (inactive) | -0.44 (inactive) | -4.7e-05 (inactive) | 0.00461 (inactive) | inactive | 11.7% (inactive) | 12.3% (inactive) | 36.3% (inactive) |  |  |  |
| O=C(c1ccc2c(c1)OCCO2)N1CCCCC1 | 580 | -15% (inactive) | -38.6% (inactive) | 122% |  |  |  |  | -0.406 (inactive) | 1.1e-06 (inactive) | 0.00377 (inactive) |  | -4.88% (inactive) | 8.03% (inactive) | 18.3% (inactive) | -3.4% (inactive) | 106% |  |
| CC(C)NCC(O)COc1cccc2[nH]ccc12 (stereo not given) | 631 | -11.5% (inactive) | -58% (inactive) | 126% | 0.107 | -0.142 | 0.346 | 3.45% (inactive) | -0.46 (inactive) | -4.4e-05 (inactive) | 0.00514 (inactive) | inactive | -3.19% (inactive) and 0.043% (inactive) | -0.334% (inactive) | 29.8% (inactive) |  |  |  |
| Cc1c(O)c(CN2CCCC(C)C2)cc2c3c(c(=O)oc12)CCC3 (stereo not given) | 695 | -6.3% (inactive) | 30.2% (inactive) | 136% | -0.479 | 2 | 1.18 | -8.95% (inactive) | -0.0135 (inactive) | 8.2e-07 (inactive) |  | inactive | 0.622% (inactive) | 13.6% (inactive) | 16% (inactive) | -0.7% (inactive) | 102% | 0.00443 (inactive) |
